Bioassay records: PubChem, National Center for Advancing Translational Sciences (NCATS)
Rows were chosen to be rich in hits. Some 19% of all compounds tested hit in one or more screens of this group.
CHX counter: counter-screen for Shiga toxin inhibitors: cycloheximide protein synthesis inhibition; cell reporter, cycloheximide protein synthesis inhibition counterscreen; max response, %; 12% of 300,000 active; AID 2314; in the data active = max response mostly above about 13%, no sharp cut-off; inactive = mostly below about 14%; also: read at 38.3 µM for the half of the compounds with a filed dose
Shiga toxin inh: blocks Shiga toxin action in Vero cells; 9.2% of 290,000 active; AID 2315; inhibition, % at 38.7 µM; Vero cells, Shiga toxin protein synthesis inhibition reporter; in the data active = inhibition mostly above about 28%, no sharp cut-off; inactive = mostly below about 43%
Lassa entry inh: inhibitors of Lassa virus binding or cell entry. Lassa virus pseudotype entry inhibition, cell reporter. Potency, µM (highest dose often 37.9 µM), usual class: inhibitors. 1.2% of 300,000 active. AID 540256; calls by dose curve; tested in HEK293 cells; also: nearly all actives have a fitted effect of over 50% in size
Marburg entry inh: blocks Marburg virus binding to or entry into cells; Marburg virus pseudotyped entry inhibition, cell reporter; Potency, µM (highest dose often 37.8 µM), most hits filed as inhibitors; 1.8% of 300,000 active; AID 540276; calls by dose curve; tested in HEK293 cells
Pf growth 48h: inhibits P. falciparum growth in the first generation, 48 h; P. falciparum luciferase growth in erythrocytes, 48 h; Potency, µM (titrated, usually from 28.7 µM), hits mostly inhibitors; 5.9% of 310,000 active
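Firefly luciferase activity from engineered P. falciparum reports growth; inhibitors lower the luminescent signal. Cultures contained 2% hematocrit erythrocytes at 0.1% final parasitemia.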
Pf growth 96h: P. falciparum growth inhibition at 96 hours; P. falciparum luciferase reporter growth, 96 h; Potency, µM (highest dose often 28.7 µM), most hits filed as inhibitors; 6.9% of 320,000 active; AID 504834
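P. falciparum expressing integrated firefly luciferase grown in erythrocytes (2% hematocrit, 0.05% parasitemia final) with compounds for 96 hours at 37 C, 5% CO2. Growth inhibition read as loss of luminescence after adding luciferase detection reagent.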
Numbers stand for hits; . = inactive; ? = inconclusive; / = no result given; ! = repeats disagree. Unless noted, calls follow the shape of the dose curve; as a rule, active = well fitted inhibition curve with a large enough effect; inconclusive = small, poorly fitted or top-dose-only effect, or another doubt; inactive = no such curve, though single readings can be large or run the other way.

SMILES | CHX counter | Shiga toxin inh | Lassa entry inh | Marburg entry inh | Pf growth 48h | Pf growth 96h
CCc1ccc(C(=O)Nc2nnn(CC)n2)cc1 | 11 | . | ? | ? | . | .
CCn1nnc(NC(=O)c2ccc(Br)o2)n1 | . | . | . | . | . | .
COC(=O)N/N=C/c1cccs1 | . | . | / | / | . | ?
CC(=O)n1cc(/C=N/NC(=O)c2ccccc2Cl)c2ccccc21 | . | . | / | / | / | ?
O=C(Nc1ccc2c(c1)CCC2)c1ccccc1F | 63 | 97 | ? | . | . | .
O=C1CN(Cc2ccccc2)C(=NCc2ccco2)S1 | . | . | . | . | 1.9µM | .
COc1cc(/C=C2\C(=N)N3N=CSC3=NC2=O)ccc1OS(=O)(=O)c1ccccc1[N+](=O)[O-] | . | . | . | . | . | 4.15µM
COc1ccc(N=C2NC(=O)/C(=C/C=C/c3ccccc3)S2)cc1 | . | . | 1µM | . | 7.4µM | 6.6µM
COc1ccc(N(CC(=O)N2CCN(c3ccc(F)cc3)CC2)S(=O)(=O)c2c(C)n[nH]c2C)cc1 | . | . | . | ? | . | .
CCCNC(=O)c1ccc2nc(-c3ccccc3)c(-c3ccccc3)nc2c1 | . | . | ? | . | 5.22µM | ?
N/C(=N\OC(=O)c1ccco1)c1ccc(Cl)cc1 | 62 | 84 | ? | ? | . | .
COc1ccccc1NC(=O)c1ccc(COc2ccccc2OC)cc1 | / | / | . | . | / | /
O=c1cnnc(N/N=C/c2cccs2)[nH]1 | . | . | / | / | . | ?
O=C(NC1CCN(C(=S)NCc2ccco2)CC1)C1CCCCC1 | . | . | . | . | . | .
CC12CCC(=O)N1C(C(=O)Nc1nnc(SCc3ccccc3F)s1)CS2 (stereo not given) | 20 | 56 | ? | . | . | .
Cc1ccc(CNC(=O)CSc2nccn(-c3ccc(C)c(F)c3)c2=O)cc1 | / | / | . | ? | . | .
CC(=NCc1ccco1)c1c(O)n(Cc2ccccc2)c(=O)[nH]c1=O | . | . | ? | ? | . | ?
CCCCn1nnc(NC(=O)c2cc3ccccc3o2)n1 | 44 | 42 | . | . | . | /
Clc1ccc2nc(-c3ccc(N4CCOCC4)cc3)c(Nc3ccccc3)n2c1 | / | / | ? | . | / | /
O=C(O)C1C2C=CC(O2)C1C(=O)Nc1ccc(S(=O)(=O)Nc2ccccc2)cc1 (stereo not given) | . | . | . | . | . | .
NS(=O)(=O)c1ccc(NC(=O)c2ccc3c(c2)CCCC3)cc1 | 48 | . | / | / | . | .
C[C@H]1C=C(C(=O)NCc2ccccc2)O[C@@H](OCc2ccc(CO)cc2)C1 | . | . | / | / | . | ?
O=C(N/N=C\c1ccccc1)c1cccc(C(=O)N/N=C\c2ccccc2)n1 | / | / | . | . | / | /
O=C(Nc1ccc(OC(F)F)cc1)Nc1cccc(C(F)(F)F)c1 | 12 | . | ? | ? | / | 5.2µM
CN(C)C(=O)CSc1nc(-c2ccccc2)nc2c1CCCC2 | . | . | . | . | ? | 9.28µM
SMILES | CHX counter | Shiga toxin inh | Lassa entry inh | Marburg entry inh | Pf growth 48h | Pf growth 96h
CCOC(=O)C1CCCN(c2cc(NCCCO)c([N+](=O)[O-])c3nonc23)C1 (stereo not given) | . | . | . | . | ? | .
NC1=NC(=O)/C(=C/c2cn(Cc3ccccc3)c3ccccc23)S1 | 24 | 62 | ? | . | 2.1µM | ?
COc1ccc(/C(C)=N/NC(=O)CNC(=O)c2cccs2)cc1 | . | . | / | / | . | .
Cc1cccc(NC(=S)NCc2cccn2C)c1 | . | . | . | . | / | 12µM
Cc1occc1C(=O)NC1CCCN(Cc2ccc(Cl)cc2)C1 (stereo not given) | . | . | ? | ? | . | .
Cc1cc(NC(=O)CCC(=O)N(c2ccccc2)C(C(=O)NC(C)(C)C)c2ccccc2Cl)no1 (stereo not given) | . | . | . | ? | 13µM | .
Cc1ccc(C(=O)NCc2ccco2)cc1[N+](=O)[O-] | . | . | . | . | . | .
c1ccc(Cn2c(CSc3nnnn3-c3ccccc3)nc3ccccc32)cc1 | . | . | . | . | ? | 15µM
NC(=O)c1ccccc1NC(=O)c1ccccc1Cl | . | . | / | / | . | ?
NS(=O)(=O)c1ccc(CCNC(=O)CNCCc2ccccc2)cc1 | . | . | . | . | . | .
CC1CCCN(c2ccc(C(=O)NCc3ccco3)cc2[N+](=O)[O-])C1 (stereo not given) | . | 60.0 | ? | . | 4.15µM | ?
Fc1ccccc1Nc1n[nH]c(=S)s1 | 26 | 69 | . | . | . | .
COCCCNCCCCOc1ccc(OCc2ccccc2)cc1 | 30.3 | 97.4 | / | / | ? | .
O=C(CN1CCOCCOCCOCCOCC1)Nc1ccccc1 | 25.5 | 48.0 | . | ? | . | .
N=c1c(S(=O)(=O)c2ccc(Cl)cc2)cc2c(=O)n3ccccc3nc2n1C1CCCC1 | . | . | . | . | ? | .
CN(c1ccccc1)S(=O)(=O)c1ccccc1Br | / | / | / | / | . | .
C=CCN1CC(C(=O)N(CCCN(C)C)C(=O)NCC)CC2c3cccc4[nH]cc(c34)CC21 (stereo not given) | . | . | / | / | 19µM | 11µM
CC(=O)Nc1ccc(-c2csc(Nc3cc(C)ccn3)n2)cc1 | 49 | 78 | ? | ? | . | .
O=C(Nc1ccccc1Cl)c1ccc(C(=O)Nc2ccccc2Cl)cc1 | / | / | . | . | / | /
CCOC(=O)/C=C/C(=O)Nc1ccc(S(=O)(=O)N2CCCCCC2)cc1 | . | . | ? | . | . | 11.7µM
Cc1cc(C(=O)NC2CCCN(Cc3ccc(Cl)cc3)C2)c(C)o1 (stereo not given) | . | . | . | . | 10.4µM | ?
NS(=O)(=O)c1cccc(NC(=O)CSc2nn(-c3ccccc3)c(=S)s2)c1 | . | . | ? | ? | 1.9µM | 1.2µM
O=c1oc2ccccc2n1CCCOc1ccccc1 | 32.6 | 95.1 | / | / | . | 11.7µM
N/C(=N\OC(=O)c1ccc(Cl)cc1)c1ccn[nH]1 | 39 | 49 | / | / | . | .
CCOC(=O)/C=C/C(=O)Nc1ccc(S(=O)(=O)Nc2cc(C)on2)cc1 | . | . | . | . | 10.4µM | .
SMILES | CHX counter | Shiga toxin inh | Lassa entry inh | Marburg entry inh | Pf growth 48h | Pf growth 96h
O=C(Nc1cccc(Cl)c1Cl)c1ccc(-c2ccccc2)cc1 | . | . | ? | . | . | .
O=C(NC1CC1)C1=C[C@@H](c2ccccc2)C[C@@H](OCc2ccc(CO)cc2)O1 | . | . | / | / | ? | ?
Cc1ccc(-n2c(O)c(/C=N/Nc3ccc(S(=O)(=O)N4CCOCC4)cc3[N+](=O)[O-])c3ccccc3c2=O)c(C)c1 | . | . | ? | ? | 10.4µM | 2.94µM
CCN(CC)C(=O)N[C@@H]1C=C2c3cccc4[nH]cc(c34)C[C@H]2N(C)C1 | / | / | / | / | ? | .
CC(C)(C)NC(=O)CN(Cc1ccc(F)cc1)C(=O)Cn1nnc(-c2ccc(F)cc2)n1 | . | . | / | / | . | .
COC(=O)c1c(N)c(C#N)c(C)n1-c1ccccc1 | . | . | . | . | . | .
CCOc1ccc(-c2noc(CCC(=O)NCCc3ccccc3)n2)cc1OC | . | . | . | . | . | ?
CCCCN1CC(=O)N2[C@H](c3ccc(OC)cc3)[C@@H]3C(=O)N(CC)C(=O)[C@@H]3[C@]2(Cc2ccccc2)C1=O | . | . | / | / | . | .
